The structures appear in SMILES notation. In all, about 29,000 compounds went through this assay and about 85 (0.3%) were called active.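 How the source made its calls: active means replicate mean overnight rise in green fluorescent reporter signal, 3 or more SD over negative controls; inactive means the rest.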 Only a selection was taken, and actives are over-represented in it overall.

This assay is described as follows: activators of Burkholderia fixLJ two-component system, primary screen, B. multivorans, GFP reporter (AID 1918990). The note with it: B. multivorans fixK-promoter GFP reporter, 18 h; hits give high values.
With `CCn1c(=O)c(=O)n(CC)c2cc(N3CCCCC3)c(NC(=O)c3cccc(F)c3)cc21`, the z-score is 0.36 (inactive).

As to `CCc1ccccc1N1CC(c2nc3ccccc3n2CCCCOc2ccccc2)CC1=O` (stereo not given), the z-score is 5.94 (active).

Turning to `CC(C)c1ccc2oc(-c3cc(NC(=O)c4cccs4)ccc3Cl)nc2c1`, the z-score was 0.16 (inactive).

Consider `Cc1c(CNC(C)c2ccccc2)c(C(=O)O)c(C)n1Cc1c(F)cccc1Cl` (stereo not given), for which the z-score is -2.09 (inactive).

As to `Cc1nc(N)ncc1C(=O)N(C)Cc1cn[nH]c1-c1ccccc1`, the z-score is -0.18 (inactive).

`COc1cccc(CNC(=O)c2cc(=O)[nH]c3ccc(S(=O)(=O)N4CCCCC4)cc23)c1`: the z-score was -0.5 (inactive).

Consider `Cn1ccnc1C(O)c1cc2n(n1)CCN(Cc1cccc(Cl)c1)C2` (stereo not given), for which the z-score is 0.34 (inactive).

Regarding `COc1ccc(CNC(=O)Cn2nnc(-c3ccc(S(C)(=O)=O)cc3)n2)cc1`, the z-score is 0.3 (inactive).

For the molecule `O=C(c1ccnc(CC2COc3ccccc3C2)c1)N1CCOCC1` (stereo not given), the z-score was 1.09 (inactive).

In the case of `O=C(CSc1nnc(CNC(=O)c2ccccc2)n1-c1ccc(F)cc1)Nc1ccccc1F`, the z-score is -1.09 (inactive).

`Cc1nn(-c2nc(-c3ccccc3)cc(C(F)(F)F)n2)c(C)c1Cl`: the z-score is -0.93 (inactive).

Turning to `CC1CCC2(CC1)N=C(c1ccccc1)C(=O)N2CC(=O)Nc1ccc(F)c(Cl)c1` (stereo not given), the z-score was -1.75 (inactive).

Consider `CCC(=O)N1CCc2cc(S(=O)(=O)NCCC(=O)Nc3cccc(C)c3C)ccc21`, for which the z-score was -0.9 (inactive).

Consider `CCc1ccccc1NC(=O)N1CCC2(CC1)Oc1ccccc1C(=O)N2Cc1ccccc1F`, for which the z-score is -0.81 (inactive).

In the case of `CC(=O)N1CCN(Cc2cc(Cl)cc(Cl)c2)C2CS(=O)(=O)CC21` (stereo not given), the z-score was 1.37 (inactive).

For the molecule `CC(C)Cn1c(=O)c2ccccc2n2c(CCC(=O)N3CCN(c4cccc(Cl)c4)CC3)nnc12`, the z-score was -1.08 (inactive).

Take `Cc1ccc(CN(C)S(=O)(=O)c2c(Cl)nc3sccn23)o1`: the z-score is 1.01 (inactive).

As for `COc1ccc(Cl)cc1NC(=O)NCC1CCN(Cc2ccccc2F)CC1`, the z-score is -7.23 (inactive).

In the case of `Cc1cccc(C(=O)N2CCC[C@@]3(CN(Cc4ncc(C)[nH]4)CCC3O)C2)c1` (stereo not given in full), the z-score is 0.68 (inactive).

Turning to `CCc1ccccc1NS(=O)(=O)c1ccc2nc(-c3ccccc3)[nH]c2c1`, the z-score is -1.16 (inactive).

Turning to `CC(NC(=O)N1CCCN(C(=O)C(F)(F)F)CC1)c1ccc(Cl)cc1` (stereo not given), the z-score was 0.97 (inactive).

For `O=S(=O)(NCC(c1ccccc1)N1CCc2ccccc21)c1ccccc1` (stereo not given), the z-score is -0.54 (inactive).

For `COc1ccc(CCNCc2c(C(=O)O)c(C)n(Cc3cccc(C)c3)c2C)cc1OC`, the z-score was -1.27 (inactive).

Regarding `CC(C)S(=O)(=O)c1oc(-c2ccc(F)cc2)nc1S(=O)(=O)c1ccc(F)cc1`, the z-score is -3.54 (inactive).

For `Cc1ccc(C)c(Nc2nnc(-c3ccc(C)c(S(=O)(=O)N4CCCCC4)c3)c3ccccc23)c1`, the z-score was -0.47 (inactive).

The record behind these values is PubChem BioAssay AID1918990 (ICCB-Longwood Screening Facility, Harvard Medical School, 2023).
